Compound activity deposited in PubChem BioAssay by National Center for Advancing Translational Sciences (NCATS).
Shown are actives, neighbours in structure and some others; about 3.1% of the full set was active somewhere.
Tau fluor counter: counter-screen for tau fibril formation inhibitors; Potency, µM (series often up to 57.7 µM); AID 1463; tau K18 P301L Alexa594 fluorescence, heparin fibrillization; 280,000 compounds, 0.93% hits; further: nearly all actives have a fitted effect of over 55% in size
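Human tau K18 P301L (15 uM unlabeled, 0.24 uM Alexa 594-labeled) in 100 mM sodium acetate pH 7 with 20 uM heparin, 6 hr at 37 C. ThT 30 uM added, 1 hr ambient; Alexa 594 FP and total fluorescence read at 555/632 nm.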
TR SRC2 fluor cs: alters Texas Red total fluorescence, flagging assay interference; TRb/SRC2 Texas Red total fluorescence interference; AID 1479; Potency, µM (series often up to 106 µM); 280,000 compounds, 0.29% hits; active means well fitted curve in either direction with a large enough effect; inconclusive means small, poorly fitted or top-dose-only effect
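Human TRβ ligand-binding domain (0.6 uM) and Texas Red SRC2 peptide (20 nM) in Tris buffer with 1 uM T3 and 5% DMSO were incubated with pinned compound for 5 hr at ambient temperature. Total fluorescence was computed as S + 2P (555/632 nm).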
Tau fibril FP: blocks human tau fibril formation measured by polarization | P10636 | K18 P301L tau heparin fibrillization, Alexa594 FP, 6 h | Potency, µM (series often up to 57.7 µM), actives largely listed as inhibitors | 280,000 compounds, 0.39% hits | AID 1468; further: nearly all actives have a fitted effect of over 55% in size
Target sequence (P10636 561-689 P618L limits assumed): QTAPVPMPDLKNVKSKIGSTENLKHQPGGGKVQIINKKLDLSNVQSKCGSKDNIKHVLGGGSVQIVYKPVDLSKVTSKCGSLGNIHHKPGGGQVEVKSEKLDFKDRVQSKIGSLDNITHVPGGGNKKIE
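Heparin (20 uM) drove fibril formation of recombinant tau K18 P301L, 15 uM unlabeled with 0.24 uM Alexa 594 label, for 6 hr at 37 C in 100 mM sodium acetate pH 7. Fluorescence polarization (555/632 nm) read 1 hr after 30 uM ThT.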
TRb SRC2 PPI: inhibitors of human thyroid hormone receptor beta-SRC2 interaction. P10828. TRbeta-SRC2 peptide binding, fluorescence polarization; receptor liganded with 1 µM T3. Potency, µM (doses to about 106 µM), most hits filed as inhibitors. 280,000 compounds, 0.065% hits. AID 1469; further: nearly all actives have a fitted effect of over 50% in size
Target sequence (P10828 whole entry, looked up): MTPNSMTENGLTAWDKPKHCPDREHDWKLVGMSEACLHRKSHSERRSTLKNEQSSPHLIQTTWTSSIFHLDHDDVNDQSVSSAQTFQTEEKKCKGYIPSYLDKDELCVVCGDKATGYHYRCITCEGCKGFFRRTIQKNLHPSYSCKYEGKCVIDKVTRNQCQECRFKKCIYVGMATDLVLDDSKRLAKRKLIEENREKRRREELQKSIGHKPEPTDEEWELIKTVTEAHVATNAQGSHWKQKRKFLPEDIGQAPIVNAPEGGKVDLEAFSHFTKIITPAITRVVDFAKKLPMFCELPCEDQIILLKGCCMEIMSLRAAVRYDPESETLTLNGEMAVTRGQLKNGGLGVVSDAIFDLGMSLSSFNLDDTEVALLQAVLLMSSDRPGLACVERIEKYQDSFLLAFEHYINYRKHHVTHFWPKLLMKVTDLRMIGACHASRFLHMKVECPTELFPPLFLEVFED
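Human TRb LBD (0.6 uM) plus Texas Red-labeled SRC2 peptide (20 nM), 1uM T3, 5% DMSO, 5 hr at ambient temperature. Decreased polarization (555/632 nm) flags inhibition; data normalized to free and bound peptide controls.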
Tau fibril ThT: tau fibrillization inhibition (ThT binding); recombinant tau K18 P301L, heparin-induced fibrillization, ThT fluorescence; Potency, µM (titrated, usually from 57.4 µM), usual class: inhibitors; 270,000 compounds, 2.1% hits; AID 1460; further: nearly all actives have a fitted effect of over 55% in size
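Using a mix of unlabeled (15 uM) and Alexa 594-labeled (0.24 uM) tau K18 P301L, heparin-triggered fibrillization over 6 hr at 37 C was scored by ThT fluorescence.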
A number is an active result; . = inactive; ? = inconclusive; / = no result given; ! = not confirmed by another sample; [ ] = remark or other dose. Unless noted, the call rests on the fitted dose curve; in most records, active means well fitted curve in the direction sought with a large enough effect; inconclusive means small, poorly fitted or top-dose-only effect, or another doubt; inactive means no such curve, though single readings can be large; an effect the other way counts as inactive or inconclusive.

SMILES	Tau fluor counter	TR SRC2 fluor cs	Tau fibril FP	TRb SRC2 PPI	Tau fibril ThT
CC(=O)c1cccc(Nc2nc(-c3ccccc3)cs2)c1	7.9µM[quencher]	.	?	.	?
CCCCN(CCCNC(=O)c1cc(Nc2ccc(OC)cc2OC)nc2ccccc12)Cc1ccccc1	10µM[quencher]	.	.	.	?
COc1cc(NC(=O)c2cc(Cl)c(OC)c(Cl)c2)ccc1NC(=O)c1cc2ccccc2o1	.	.	.	.	.
Cc1ccc(-n2nc3cc(C)c(NC(=O)COc4ccccc4)cc3n2)cc1	.	.	.	.	.
CCOC(=O)CSc1nc2cc3c(cc2c(=O)n1CCCCCC(=O)NCc1ccc(OC)cc1)OCO3	.	.	.	.	.
CCC(CC)c1nnc(NC(=O)c2ccc(N3CCCCC3)c([N+](=O)[O-])c2)s1	.	.	.	.	.
Cc1c(C(=O)O)cccc1-c1ccc(/C=N/Nc2ccc(Br)cc2)o1	?	.	.	.	11µM
O=C(O)c1ccc2nc(-c3ccccc3)c(-c3ccccc3)nc2c1	.	.	.	.	.
CCCS(=O)(=O)c1ncc(Cl)c(C(=O)Nc2c(C(=O)Nc3ccccc3)oc3ccccc23)n1	?	?	.	.	7.1µM
CCOC(=O)C1=C(C)N(c2ccc(OCC)cc2)C(=O)/C1=C\c1ccco1	.	.	?	.	14µM
COc1ccc(N=N/C(=C\O)C(=O)c2ccco2)cc1	?	.	.	.	8.9µM
C=CCn1c(N)cc(=O)nc1SC(C)C(=O)Nc1cccc2ccccc12 (stereo unspecified)	.	.	.	.	.
Cc1ccc(C(=O)/C=C/c2ccc3c(c2)OCCO3)c(O)c1	.	.	.	.	6.3µM
CN(C)c1ccc(N=Nc2ccccc2C(=O)OCC(=O)N(C)c2ccccc2)cc1	.	.	?	.	1.6µM
Cc1ccccc1OCC(=O)Nc1nnc(S(=O)(=O)N(C)c2ccccc2)s1	.	.	.	.	?
CN(C)c1ccc(C(CNC(=O)c2ccccc2)c2c[nH]c3ccccc23)cc1 (stereo unspecified)	14.1µM[quencher]	.	?	.	?
Cc1ccccc1Cn1c(C)c(CNCCCc2ccccc2)c(C(=O)O)c1C	.	.	.	.	.
O=C(Nc1ccc2ccccc2c1)C(=O)C1C(=O)Nc2ccccc21 (stereo unspecified)	.	.	.	.	4µM
C[C@H]1Cc2c(COc3ccccc3)nc3c(c2CO1)CN(C(=O)c1cc(I)ccc1F)CC3	.[11.6 µM]	.[11.2 µM]	.[11.6 µM]	.[11.2 µM]	.[11.5 µM]
COc1ccc(-c2csc(Nc3ccccc3)n2)cc1	28µM[quencher]	.	.	.	?
Cc1ccc(SCC(CC(C)C)N2CCN(C)CCC2=O)cc1 (stereo unspecified)	/	.	/	.	/
CCCCC(=O)Nc1ccccc1C(=O)N1CCOCC1	.	.	.	.	.
CCOc1ccc(NC(=O)Cn2c(=O)n(Cc3ccccc3)c(=O)c3c4c(sc32)CN(C(C)=O)CC4)cc1	?	.	?	.	.
CCOC(=O)N1CCN(S(=O)(=O)c2ccc(C(=O)NNc3nc4c(C)cccc4s3)cc2)CC1	?	.	?	.	20µM
COC(=O)C1=C(C(=O)OC)[C@@H]2N(C)c3ccccc3[C@@]23C[C@@H](CO)N(C(=O)c2cc(C)oc2C)C3=N1	.[11.6 µM]	.[11.2 µM]	.[11.6 µM]	.[11.2 µM]	.[11.5 µM]
SMILES	Tau fluor counter	TR SRC2 fluor cs	Tau fibril FP	TRb SRC2 PPI	Tau fibril ThT
COc1ccc(Nc2nc(-c3c[nH]c4ccccc34)cs2)cc1	13µM[quencher]	.	?	.	8.9µM
CCCC(=O)OCC(=O)Nc1ccc(N=Nc2ccccc2)cc1	?	.	?	.	10µM
CCNC(=S)Nc1ccc(C)c(S(=O)(=O)Nc2ccccc2OC)c1	.	.	.	.	.
Cc1onc(NC(=O)CSCC(=O)O)c1Br	.	.	.	.	.
COc1ccc(-c2noc(CSc3nnc(Cc4ccccc4)n3-c3ccccc3)n2)cc1OC	.	0.282µM[quencher]	.	.	?
COc1ccc(CN(C(=O)COc2ccccc2)c2ccccc2C(=O)O)cc1	.	.	.	.	.
CCOc1ncccc1C(=O)OC(C)C(=O)NC(=O)NC1CCCCC1 (stereo unspecified)	.	.	.	.	.
Cn1cc(S(=O)(=O)N2CCCCCC2)cc1C(=O)N1CCN(c2ccc(Cl)cc2)CC1	.	.	.	.	.
Cc1cc(C(=O)N/N=C/c2cc(Cl)cc([N+](=O)[O-])c2O)c2ccccc2n1	?	.	.	.	7.08µM
NS(=O)(=O)c1ccc(CNC(=O)c2scc3c2CCCC3)cc1	.	.	.	.	.
CN=c1scc(-c2ccco2)n1/N=C/c1ccc(O)c(O)c1	15.8µM[quencher]	.	?	.	7.08µM
O=C(CC1Nc2cccc3cccc(c23)NC1=O)Nc1ccc(F)cc1 (stereo unspecified)	8.91µM![quencher]	.	.	.	?
COc1c(Cl)cc(C(=O)Nc2cccc(-c3nc4ccccc4[nH]3)c2)cc1Cl	?	.	22µM	.	?
O=C(NC(=S)Nc1ccccc1)c1csnn1	.	.	?	.	10µM
COc1ccccc1N1CCN(S(=O)(=O)c2cccs2)CC1	.	.	.	.	.
COCCCNC(=O)CSc1nc(-c2cccc(F)c2)[nH]c1-c1ccccc1	?	.	.	.	.
O=C1CC(c2ccccc2)=NN1c1nc(-c2ccccc2)cs1	?	32µM[quencher]	?	?	10µM
Cc1ccc(NC(=O)c2ccc(N/N=C/c3cccc(O)c3)c([N+](=O)[O-])c2)cc1	?	.	.	.	1.58µM
COc1cccc(/C=N/c2oc(-c3ccccc3)cc2C#N)c1O	.	.	.	.	14µM
NC(=O)CCn1c2ccccc2c2ccccc21	.	.	.	.	.
Cc1cc(C)c2c(=O)n(CC(=O)NCCCN3CCOCC3)sc2n1	.	.	15.8µM	.	10µM
COC(=O)C(C)Sc1nnc2cc(C)c3cc(C)cc(C)c3n12 (stereo unspecified)	.	0.0708µM[quencher]	.	.	.
CCSc1nnc(NC(=O)CSc2nc3c(cc2C#N)CCCC3)s1	?	.	.	.	2.8µM
CCCC(NC(C)C(=O)N1C(C(=O)O)CC2CCCCC21)C(=O)OCC (stereo unspecified)	.	.	.	.	.
CC(C(=O)O)N1C(=O)/C(=C/C=C/c2ccco2)SC1=S (stereo unspecified)	?	?	?	.	8.9µM
SMILES	Tau fluor counter	TR SRC2 fluor cs	Tau fibril FP	TRb SRC2 PPI	Tau fibril ThT
Cc1ccc([N+](=O)[O-])cc1-c1ccc(/C=C(\C#N)c2[nH]nc(N)c2C#N)o1	?	.	?	.	8.9µM
CCN(CCCNC(=O)c1cc(Nc2ccc(OC)cc2OC)nc2ccccc12)c1cccc(C)c1	7.08µM[quencher]	.	.	.	?
O=C(/C=C/c1cccs1)c1ccc(N2CCOCC2)cc1	.	.	.	.	16µM
COc1cccc(CNc2sc3c(c2C(=O)Nc2ccc(OC)cc2OC)CCC3)c1	.	.	.	.	?
CN(C)c1ccc(O)c2c1C[C@@H]1C[C@H]3C(N(C)C)C(=O)C(C(N)=O)=C(O)[C@@]3(O)C(=O)C1=C2O (stereo partly specified)	.	.	.	.	?
Cc1ccc(NC(=O)Cn2nnc3ccccc3c2=O)cc1C	.	.	.	.	.
